# A selection: hits, their analogues and other compounds. The true share with any hit is near 2.6%.
# GLP1R inv ag: GLP-1 receptor (human) inverse agonism. P43220. HEK293 GLP-1R CRE-luciferase, luminescence, 24 h; GLP-1R form is constitutively active. Potency, µM (doses to about 38.3 µM), actives largely listed as inhibitors. actives 1.6% (n = 410,000); also: nearly all actives have a fitted effect of over 55% in size
# Target sequence (P43220 whole entry, looked up): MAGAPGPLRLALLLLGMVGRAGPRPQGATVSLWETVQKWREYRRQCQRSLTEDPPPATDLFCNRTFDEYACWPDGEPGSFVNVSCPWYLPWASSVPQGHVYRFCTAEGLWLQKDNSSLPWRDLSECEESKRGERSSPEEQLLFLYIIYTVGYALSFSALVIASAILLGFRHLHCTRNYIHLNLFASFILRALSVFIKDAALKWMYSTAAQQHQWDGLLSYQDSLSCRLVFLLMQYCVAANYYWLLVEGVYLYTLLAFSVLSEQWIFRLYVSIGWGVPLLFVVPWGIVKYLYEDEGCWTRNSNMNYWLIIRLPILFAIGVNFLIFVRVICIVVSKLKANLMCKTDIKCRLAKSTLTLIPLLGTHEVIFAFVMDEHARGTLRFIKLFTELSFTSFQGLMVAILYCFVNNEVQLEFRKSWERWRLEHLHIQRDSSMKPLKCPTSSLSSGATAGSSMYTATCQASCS
#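 Inverse agonism was detected as reduced cAMP-driven luciferase luminescence after 24 h compound treatment. The cells were HEK293 clones expressing constitutively active human GLP-1R with the reporter. Reporter-only and GPR119 cell lines served as counterscreen controls.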
# HEK293 tox: cytotoxicity counter-screen for GLP-1 receptor inverse agonists; HEK293 cAMP-luciferase reporter cells, luminescence, 24 h; actives 0.13% (n = 410,000); AID 624418; Potency, µM (series often up to 38.3 µM), most hits filed as inhibitors;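 also: loss of luciferase light is scored as toxicity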
#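 Here, cytotoxicity is scored as loss of luminescence. The MLSMR collection was tested on cells seeded in medium containing 10% Nu serum, with a 24 hr compound exposure preceded by 12 hours of culture.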
# BRCA1 expr up: activators of BRCA1 expression; MCF7-BRCA1-FFLuc reporter, luminescence, 48 h; response scale: scaled: vehicle 0%, 10 µM genistein 100%; Potency, µM (series often up to 46.1 µM), most hits filed as activators; actives 1.1% (n = 380,000); AID 624202; also: nearly all actives have a fitted effect of over 80% in size
#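 Compounds are tested at multiple concentrations on MCF7 BRCA1-luciferase reporter cells seeded at 2000 per well; after 48 h, a single luminescence end-point is taken and curves fitted to the normalized data.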
# GLP1R ag: activates the human GLP-1 receptor; P43220; HEK293 GLP-1R CRE-luciferase, luminescence, 4-6 h; cells express a hypersensitive GLP-1R form; Potency, µM (top dose mostly 45.6 µM), usual class: activators; AID 624172; actives 0.007% (n = 380,000)
# Hits are given with their value; - = inactive; ? = inconclusive; . = not tested or not shown; [ ] = dose if it differs, or a comment. Calls follow the shape of the dose curve; as a rule, active = well fitted curve in the direction sought with a large enough effect; inconclusive = small, poorly fitted or top-dose-only effect, or another doubt; inactive = no such curve, though single readings can be large; an effect the other way counts as inactive or inconclusive.
SMILES,GLP1R inv ag,HEK293 tox,BRCA1 expr up,GLP1R ag
COc1ccc(CCN(C)CC(O)COC(c2ccc(F)cc2)c2ccc(F)cc2)cc1OC (stereo not drawn),5.01µM,?,-,-
Cc1cc(C(=O)CSc2cccc[n+]2[O-])c(C)n1-c1ccccc1,?,?,?,-
OC(c1cccc(F)c1)c1ncc(-c2ccc(C(F)(F)F)cc2)[nH]1 (stereo not drawn),?,-,-,-
CC(C)C(NCC(=O)Nc1ccccc1C(=O)NC1CC1)c1ccccc1 (stereo not drawn),10µM,-,-,-
O=C(c1ccc2c(c1)N(Cc1ccc(F)cc1)C(=O)c1ccccc1S2(=O)=O)N1CCCC1,-,-,-,-
CC(C)NCC(O)(c1ccc(Cl)cc1)c1ccc(Cl)cc1,12.6µM,-,-,-
CCCN(CCc1cccs1)[C@H]1CCc2c(O)cccc2C1,.,.,.,-
CC(C)=C1C(=O)NN(c2cccc(Cl)c2)C1=O,10µM,-,-,-
O=C(Nc1ccccc1Cl)c1ccn[nH]1,-,-,12.6µM,-
COc1ccccc1C(CNC(=O)CCNS(=O)(=O)c1ccc(Br)cc1)N1CCCC1 (stereo not drawn),10µM,-,-,-
O=C(CC1CCCC1)Nc1ccc(Cl)c(S(=O)(=O)N2CCOCC2)c1,8.9µM,-,-,-
CC(=O)N/N=C\c1cccc(OC/C=C/c2ccccc2)c1,3.5µM,-,-,-
CCCC[n+]1c(/C=C/c2ccc(N(C)C)cc2)sc2ccccc21,.,.,-,.
O=C(c1cc2cc(Cl)ccc2o1)N1CCCC1,-,-,?,-
Cc1ccc(S(=O)(=O)Nc2ccc(NC(=O)Nc3cccc(C(F)(F)F)c3)cc2)cc1,?,?,-,-
Cc1ccc(CNC(=O)c2ccc(-c3nc(CN4CCc5ccccc54)c(C)o3)cc2)cc1,-,-,-,-
COc1ccc(Nc2nc3ccccc3n2C)cc1,-,-,5.62µM,-
O=C(Nc1ccc2nc3n(c(=O)c2c1)CCCCC3)c1cc([N+](=O)[O-])ccc1F,11µM,?,-,-
CC(C)n1ncc2c(C(=O)Nc3cccc(C#N)c3)cc(C3CC3)nc21,8.9µM,-,-,-
CCOc1cccc(NC(=O)c2sc3nc(-c4ccc(F)cc4)ccc3c2N)c1,-,-,.,.
CC(=O)N1CCCN(Cc2cn(-c3ccc(C)cc3)nc2-c2cccc(C)c2)CC1,10µM,-,-,-
COc1ccc(CNC(=O)c2nn(C)c3c2CSc2ccccc2-3)cc1,?,-,.,.
COc1cc2c(cc1OC)CN(c1ccc3ccccc3n1)CC2,-,-,11µM,-
C=CCn1c(CCc2cc(C(C)(C)C)c(O)c(C(C)(C)C)c2)n[nH]c1=S,?,11.2µM,-,-
CCNC(=O)CC1C(=O)N(c2ccccc2)C(=O)N1Cc1ccc(F)cc1 (stereo not drawn),-,-,.,.
SMILES,GLP1R inv ag,HEK293 tox,BRCA1 expr up,GLP1R ag
O=C1C(Cl)=C(NCCCN2CCOCC2)C(=O)N1CCc1ccccc1,-,-,-,-
CCOc1cc(C2C(C(=O)Nc3ccccc3)=C(C)Nc3ncnn32)cc(Br)c1O (stereo not drawn),-,-,-,-
Cc1ccc2c(c1)CO[C@]21O[C@H](CCO)C[C@H](O)[C@H]1O,-,-,-,-
O=C(Cc1ccccc1)Nc1ccc(NC(=O)C2CCCCC2)nc1,7.1µM,-,-,-
S=C(NCc1ccccc1)Nc1cccc(Cl)c1,?,10µM,-,-
Cc1ccc(CNC(=O)c2cc3c(s2)-c2ccccc2SC3)cc1,?,-,.,.
COc1ccc(N2CCN(C(=O)c3ccc(CS(=O)c4cccc(Cl)c4)o3)CC2)cc1 (stereo not drawn),?,-,-,-
CCSc1nnc(NC(=O)c2ccc3c(c2)OCO3)s1,-,-,?,-
Cc1cc(C(=O)COC(=O)Cc2n[nH]c(=O)c3ccccc23)c(C)n1-c1cccc(C(F)(F)F)c1,7.08µM,-,-,-
Cc1cccc(Nc2ncc3c(n2)CC(C)CC3=O)c1 (stereo not drawn),-,-,5.01µM,-
CC(C)(C)c1ccc(S(=O)(=O)N2CCC(O)(c3ccc(Cl)cc3)CC2)cc1,7.08µM,-,-,-
CCC(=O)N/N=C/c1ccc(OS(=O)(=O)c2ccccc2)cc1,-,-,-,-
CCOC(=O)N1CCC(NC(=O)c2ccc3c(c2)N(Cc2cc(C)ccc2C)C(=O)c2ccccc2S3(=O)=O)CC1,-,-,.,.
Cc1ccccc1OCc1nnc(SCc2cc(=O)c3cc(F)ccc3[nH]2)n1C,-,-,.,.
Cc1cc(Nc2cccc(Cl)c2)nc(NCc2ccccc2)n1,10µM,-,-,-
Cc1cccc(C(=O)NNC(=O)c2cccc(C)c2)c1,-,-,-,-
Cc1noc(C)c1CSCC(=O)Nc1cc(Cl)ccc1N1CCCCC1,11.2µM,-,-,-
CCOc1ccc(/C=C/C(=O)Nc2ccc3nc(N(CC)CC)cc(C)c3c2)cc1OC,?,-,.,.
CCOC(=O)c1c(C)oc2c1c(C=NCC1CCCO1)c(O)c1ccccc12 (stereo not drawn),-,-,-,-
Cc1oc2ncn(C)c(=O)c2c1C(=O)Nc1ccc(F)cc1,-,-,-,-
COc1ccc(CNCc2c(C(=O)O)c(C)n(Cc3ccc(Cl)cc3)c2C)c(OC)c1,-,-,.,.
COc1ccc(CN2CSC(=S)N(Cc3ccccc3)C2)cc1,10µM,?,-,-
CC(C)c1cc(NC(=O)c2ccccc2)cc(C(C)C)c1O,11.2µM,-,-,-
Fc1ccc(C(c2nnnn2Cc2cccs2)N2CCN(c3ccccc3)CC2)cc1 (stereo not drawn),7.94µM,-,-,-
CC1=CC(C)(C)n2c(O)c(N=NC(N)=S)c3cc(C)cc1c32,2µM,2.8µM,-,-
SMILES,GLP1R inv ag,HEK293 tox,BRCA1 expr up,GLP1R ag
Cc1ccc(C(=O)CSc2nnc(-c3ccco3)n2Cc2ccccc2)cc1,?,-,-,-
CC(C)n1c(NCc2nc3ccccc3n2C)nc2ccccc21,-,-,-,-
CCN(CC)C(=O)c1ccc2nc(-c3ccccc3)c(-c3ccccc3)nc2c1,5µM,-,-,-
O=C(CSc1nnc2ccccn12)Nc1ncc(Cl)cc1Cl,-,-,10µM,-
O=C(CNC(=O)C1CCCCC1)OCCOc1ccccc1,.,.,-,.
Cc1cccc(CC(=O)NCC2CCCCC2)c1,-,-,10µM,-
CCN(CC(=O)NCc1cccs1)C(=O)/C=C/c1cccc(Cl)c1Cl,-,-,-,-
Nc1nnc(-c2ccc(Cl)cc2Cl)s1,-,-,10µM,-
CC(C)(C)NC(=O)CSc1nc2ccccc2n1-c1ccccc1,10µM,-,-,-
Cc1ccc(CCNC(=O)c2sc3ncccc3c2-n2c(C)ccc2C)cc1,11µM,-,.,.
O=c1cc(-c2ccccc2Cl)oc2c(NS(=O)(=O)c3cc(Cl)cc(Cl)c3O)ccc(O)c12,3.98µM,?,-,-

# Source: PubChem
